Measurements taken from the supplement of paper PMC7411054.
Where a name gives a salt, the structure may show the parent alone.

System: WPMY1-GM130-SQSTM1
Assay: lowest phenotypically active concentration; higher = less potent
Details: treatment time: 24 h
Outline: (§1)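 After 24 h at 0.3, 1, 3 or 9 µM, with four wells per treatment, fifteen gene-edited A549, HepG2 and WPMY1 reporter lines carrying BFP, GFP and RFP/FusionRed were imaged live. Each well's live-cell features were expressed relative to solvent control wells. Deviation required ≥3 of 4 wells past the 95th percentile of control Euclidean distances, and reproducibility a median replicate Pearson correlation over the 95th percentile of non-replicates. Phenotypic activity rested on both.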

Going from `CC/C(=C(\CC)c1ccc(O)c(CN(CC)CC)c1)c1ccc(O)c(CN(CC)CC)c1` to `Cc1noc(C)c1-c1ccc2c(c1)nc(CCc1ccc(OCCCN(C)C)cc1)n2CCN1CCOCC1`, the “lowest phenotypically active concentration” value rises from 1 µM to 9 µM (9-fold).

`CNCCC(Oc1ccc(C(F)(F)F)cc1)c1ccccc1` (configuration not stated) [fluoxetine] and `NC(=O)c1cccc(-c2cc(Nc3ccc(OC(F)(F)F)cc3)ncn2)c1` are the same in “lowest phenotypically active concentration” value: 9 µM for the first, 9 µM for the second.

First: Cn1cc(C2=C(c3ccc(Cl)cc3Cl)C(=O)NC2=O)c2ccccc21
Second: COc1c(C=O)c(O)cc2c1C(=O)c1ccccc1C2=O [Damnacanthal]
The “lowest phenotypically active concentration” value of the first is lower: ≤ 0.3 µM for the first, 3 µM for the second.

`CC(C)COCC(CN(Cc1ccccc1)c1ccccc1)N1CCCC1` (configuration not stated) [bepridil] and `CN1[C@@H]2CC[C@H]1C[C@@H](OC(c1ccccc1)c1ccccc1)C2` [benztropine] are the same in “lowest phenotypically active concentration” value: 9 µM for the first, 9 µM for the second.

Going from `COc1ccc(CCNCc2ccc(OCc3ccc(Cl)nc3)c(OC)c2)cc1OC` [SBE 13 hydrochloride] to `COc1ccccc1OCCNCC(O)COc1cccc2[nH]c3ccccc3c12` (configuration not stated) [Carvedilol], the “lowest phenotypically active concentration” value falls from 9 µM to 3 µM (3-fold).

First: Cc1noc(C)c1Cn1cc(C#N)c2cc(Oc3ccc(NC(=O)[C@@H]4CCCN4)cc3)ccc21
Second: Cc1cc(Nc2ccc(NC(=O)c3ccc(Nc4ccnc5ccccc45)cc3)cc2)nc(N)n1
The “lowest phenotypically active concentration” value of the first is 9-fold higher: 9 µM for the first, 1 µM for the second.

Going from `CCCS(=O)(=O)Nc1ccc(F)c(C(=O)c2c[nH]c3ncc(Cl)cc23)c1F` to `COc1cc(N2CCC(N)CC2)ccc1Nc1ncc(Cl)c(-c2c[nH]c3ccccc23)n1`, the “lowest phenotypically active concentration” value falls from 9 µM to 1 µM (9-fold).

Going from `COc1ccc(CNC(=O)Nc2ncc([N+](=O)[O-])s2)cc1` to `CCCNCC(O)COc1ccccc1C(=O)CCc1ccccc1` (configuration not stated) [propafenone], the “lowest phenotypically active concentration” value falls from 9 µM to 3 µM (3-fold).

`CC(C)OC(=O)c1cc2c(OCC(O)CNC(C)(C)C)cccc2[nH]1` (configuration not stated) and `O=C(O)[C@@H]1[C@H]2C[C@H]3c4[nH]c5ccccc5c4CCN3C[C@@H]2CC[C@@H]1O` [Yohimbinic acid monohydrate] are the same in “lowest phenotypically active concentration” value: 9 µM for the first, 9 µM for the second.

`O=S(=O)(c1cccc2cnccc12)N1CCCNCC1` [fasudil] and `NS(=O)(=O)c1nn2cc(-c3ccccc3)nc2s1` are the same in “lowest phenotypically active concentration” value: 9 µM for the first, 9 µM for the second.

`Clc1ccccc1C(c1ccccc1)(c1ccccc1)n1ccnc1` [Clotrimazole] and `C[C@]1(O)C[C@@H](c2nc(-c3ccc4ccc(-c5ccccc5)nc4c3)c3c(N)nccn32)C1` [linsitinib] are the same in “lowest phenotypically active concentration” value: 9 µM for the first, 9 µM for the second.

Going from `CSc1ccc2c(c1)N(CCC1CCCCN1C)c1ccccc1S2` (configuration not stated) [thioridazine] to `O=C(O)C[C@H](O)C[C@H](O)/C=C/c1c(C2CC2)nc2ccccc2c1-c1ccc(F)cc1` [Pitavastatin calcium], the “lowest phenotypically active concentration” value falls from 9 µM to ≤ 0.3 µM.

For `Cc1ccc(NC2=CC(=O)c3sc(C)nc3C2=O)cc1` [Ryuvidine], the “lowest phenotypically active concentration” value was 1 µM.

System: WPMY1-TP53BP1-CLTA
Assay: as above
Details: treatment time: 24 h
Outline: as §1

`CC/C(=C(\CC)c1ccc(O)c(CN(CC)CC)c1)c1ccc(O)c(CN(CC)CC)c1` and `Cc1noc(C)c1-c1ccc2c(c1)nc(CCc1ccc(OCCCN(C)C)cc1)n2CCN1CCOCC1` are the same in “lowest phenotypically active concentration” value: 9 µM for the first, 9 µM for the second.

Compared with `Cn1cc(C2=C(c3ccc(Cl)cc3Cl)C(=O)NC2=O)c2ccccc21`, `COc1c(C=O)c(O)cc2c1C(=O)c1ccccc1C2=O` [Damnacanthal] is higher in “lowest phenotypically active concentration” value: ≤ 0.3 µM for the first, 9 µM for the second.

First: CC(C)COCC(CN(Cc1ccccc1)c1ccccc1)N1CCCC1 (configuration not stated) [bepridil]
Second: CCCNCC(O)COc1ccccc1C(=O)CCc1ccccc1 (configuration not stated) [propafenone]
The “lowest phenotypically active concentration” value of the first is 3-fold higher: 9 µM for the first, 3 µM for the second.

`COc1cc(OC)c2cc(-c3ccncc3)cnc2c1` [DMPQ dihydrochloride] and `COc1ccc(CCNCc2ccc(OCc3ccc(Cl)nc3)c(OC)c2)cc1OC` [SBE 13 hydrochloride] are the same in “lowest phenotypically active concentration” value: 9 µM for the first, 9 µM for the second.

`N#C/C(=C(/N)Sc1ccc(N)cc1)c1ccccc1C(F)(F)F` and `NC(=O)c1cccc(-c2cc(Nc3ccc(OC(F)(F)F)cc3)ncn2)c1` are the same in “lowest phenotypically active concentration” value: 9 µM for the first, 9 µM for the second.

Compared with `Cc1noc(C)c1Cn1cc(C#N)c2cc(Oc3ccc(NC(=O)[C@@H]4CCCN4)cc3)ccc21`, `Cc1cc(Nc2ccc(NC(=O)c3ccc(Nc4ccnc5ccccc45)cc3)cc2)nc(N)n1` is 3-fold lower in “lowest phenotypically active concentration” value: 9 µM for the first, 3 µM for the second.

`COc1ccc(CNC(=O)Nc2ncc([N+](=O)[O-])s2)cc1` and `NS(=O)(=O)c1nn2cc(-c3ccccc3)nc2s1` are the same in “lowest phenotypically active concentration” value: 9 µM for the first, 9 µM for the second.

Compared with `C[C@H]1Oc2cc(cnc2N)-c2c(nn(C)c2C#N)CN(C)C(=O)c2ccc(F)cc21`, `COc1cc(N2CCC(N)CC2)ccc1Nc1ncc(Cl)c(-c2c[nH]c3ccccc23)n1` is lower in “lowest phenotypically active concentration” value: 9 µM for the first, ≤ 0.3 µM for the second.

`CC(C)OC(=O)c1cc2c(OCC(O)CNC(C)(C)C)cccc2[nH]1` (configuration not stated) and `COc1ccccc1OCCNCC(O)COc1cccc2[nH]c3ccccc3c12` (configuration not stated) [Carvedilol] are the same in “lowest phenotypically active concentration” value: 9 µM for the first, 9 µM for the second.

Compared with `CSc1ccc2c(c1)N(CCC1CCCCN1C)c1ccccc1S2` (configuration not stated) [thioridazine], `O=C(O)C[C@H](O)C[C@H](O)/C=C/c1c(C2CC2)nc2ccccc2c1-c1ccc(F)cc1` [Pitavastatin calcium] is 9-fold lower in “lowest phenotypically active concentration” value: 9 µM for the first, 1 µM for the second.

`O=C(O)[C@@H]1[C@H]2C[C@H]3c4[nH]c5ccccc5c4CCN3C[C@@H]2CC[C@@H]1O` [Yohimbinic acid monohydrate] and `C[C@]1(O)C[C@@H](c2nc(-c3ccc4ccc(-c5ccccc5)nc4c3)c3c(N)nccn32)C1` [linsitinib] are the same in “lowest phenotypically active concentration” value: 9 µM for the first, 9 µM for the second.
